KB-3-1 tox = qHTS assay for MDR1-selective chemotherapeutics: Primary screen using the parental adenocarcinoma cell KB-3-1; KB-3-1 viability, CellTiter-Glo ATP luminescence, 72 h; Potency, µM (titrated, usually from 46.1 µM), actives largely listed as cytotoxic; 400,000 compounds, 1.4% hits; AID 1347075, 2019; further: potency means the concentration at half of the fitted maximal effect; on the % scale 0 is the no-effect control and ±100 the full control effect; nearly all actives have a fitted effect of over 60% in size
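Viability of parental KB-3-1 cells, measured by CellTiter-Glo luminescence, followed a 72 h incubation at 37 °C with pinned compounds in phenol-red-free DMEM containing 10% FBS.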
SW480 rereplic = A quantitative high throughput screen for small molecules that induce DNA re-replication in SW480 colon adenocarcinoma cells. SW480 DNA re-replication, Hoechst DNA content imaging, 48 h. 340,000 compounds, 1.8% hits. Potency, µM (highest dose often 46.1 µM), for the others: at the highest dose re-replication activation, actives largely listed as activators; further: potency means the concentration at half of the fitted maximal effect; % of control where 0% means no effect; nearly all actives have a fitted effect of over 55% in size
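Treated cells incubate 48 hr (37 C, 5% CO2), are stained 40 min with Hoechst, and nuclear fluorescence is enumerated; a rise in nuclei with high DNA signal marks re-replication.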
KB-V1 MDR tox = qHTS assay for MDR1-selective chemotherapeutics: Primary screen using the drug-selected MDR subline cells KB-V1; 400,000 compounds, 3.4% hits; Potency, µM (doses to about 46.1 µM), actives largely listed as cytotoxic; KB-V1 MDR cells viability, CellTiter-Glo, 72 h; further: potency means the concentration at half of the fitted maximal effect; on the % scale 0 is the no-effect control and ±100 the full control effect; nearly all actives have a fitted effect of over 60% in size
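Compound-treated KB-V1 multidrug-resistant cells, 72 h, 37 degrees C; viability by CellTiter-Glo. Fitted qHTS curves give the values.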
MCF10A rereplic = A quantitative high throughput screen for small molecules that induce DNA re-replication in MCF 10a normal breast cells. MCF 10A DNA re-replication, Hoechst nuclear intensity, 48 h. AID 624296, 2012. 350,000 compounds, 2.9% hits. Potency, µM (doses to about 46.1 µM), for the others: at the top dose activity, positive = re-replication, actives largely listed as activators; further: potency means the concentration at half of the fitted maximal effect; % of control where 0% means no effect; nearly all actives have a fitted effect of over 50% in size
KCNH2 WT inh = qHTS for Inhibitors of KCHN2 3.1: Wildtype qHTS. Voltage-gated inwardly rectifying potassium channel KCNH2 (Homo sapiens), Q12809. U2OS, BacMam KCNH2, thallium flux FluxOr; stronger effect = lower value. activity change, % at 1.84 µM. 340,000 compounds, 0.37% hits. AID 720551, 2013;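 active means maximum activity change below -70%; inconclusive means maximum activity change between -70% and -50%; inactive means maximum activity change above -50%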; further: on the % scale 0 is the no-effect control and ±100 the full control effect
Target sequence (Q12809 whole entry, looked up): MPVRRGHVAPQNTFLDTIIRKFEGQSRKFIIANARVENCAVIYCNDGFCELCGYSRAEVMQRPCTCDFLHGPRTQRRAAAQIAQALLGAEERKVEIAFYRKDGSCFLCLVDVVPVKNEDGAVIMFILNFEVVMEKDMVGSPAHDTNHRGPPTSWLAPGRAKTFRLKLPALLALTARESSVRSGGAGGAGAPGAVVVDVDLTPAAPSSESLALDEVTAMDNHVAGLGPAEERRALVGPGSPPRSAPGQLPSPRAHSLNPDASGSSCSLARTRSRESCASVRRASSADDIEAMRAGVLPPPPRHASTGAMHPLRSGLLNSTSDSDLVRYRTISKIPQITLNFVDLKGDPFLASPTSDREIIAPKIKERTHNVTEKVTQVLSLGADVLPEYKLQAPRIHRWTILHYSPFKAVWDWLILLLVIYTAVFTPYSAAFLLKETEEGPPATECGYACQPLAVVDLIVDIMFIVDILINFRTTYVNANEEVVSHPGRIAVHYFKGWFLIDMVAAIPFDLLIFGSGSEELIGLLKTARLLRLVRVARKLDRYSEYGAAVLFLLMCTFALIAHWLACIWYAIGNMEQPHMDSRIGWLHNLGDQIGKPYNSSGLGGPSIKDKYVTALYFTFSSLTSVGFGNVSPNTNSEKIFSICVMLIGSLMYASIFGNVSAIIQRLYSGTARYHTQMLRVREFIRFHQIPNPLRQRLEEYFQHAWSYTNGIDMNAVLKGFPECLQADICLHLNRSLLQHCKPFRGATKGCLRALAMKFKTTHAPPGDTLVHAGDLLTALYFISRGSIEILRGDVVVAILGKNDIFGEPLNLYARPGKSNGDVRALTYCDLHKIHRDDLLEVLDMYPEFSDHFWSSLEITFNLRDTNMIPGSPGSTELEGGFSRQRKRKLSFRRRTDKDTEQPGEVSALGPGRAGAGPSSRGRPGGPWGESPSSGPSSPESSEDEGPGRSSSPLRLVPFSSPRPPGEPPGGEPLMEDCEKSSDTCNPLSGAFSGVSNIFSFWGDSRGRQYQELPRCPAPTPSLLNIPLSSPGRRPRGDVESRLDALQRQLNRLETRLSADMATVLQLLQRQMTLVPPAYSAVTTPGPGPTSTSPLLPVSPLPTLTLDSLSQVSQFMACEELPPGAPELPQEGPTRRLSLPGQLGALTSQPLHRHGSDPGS
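U2OS cells transduced with wild-type KCNH2 virus are loaded with FluxOr dye for 45 min, and thallium flux is measured in kinetic reads before and after stimulation buffer. Rate constants are normalized to DMSO controls.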
KCNH2 3.1 inh = qHTS for Inhibitors of KCHN2 3.1: Mutant qHTS | Potassium voltage-gated channel subfamily H member 2, brain isoform KCNH2 3.1 (human) | U2OS KCNH2 3.1, thallium flux FluxOr; stronger effect = lower value | activity change, % (tested at about 1.8 µM) | 340,000 compounds, 0.95% hits | AID 720553, 2013;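 active means maximum activity change below -70%; inconclusive means maximum activity change from -70% to -50%; inactive means maximum activity change above -50%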;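 further: thallium influx rate constant from kinetic fluorescence after stimulation buffer; on the % scale 0 is the no-effect control and ±100 the full control effect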
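Measured as rate of thallium-driven FluxOr signal in transduced U2OS cells carrying the 3.1 channel, read kinetically for 2 min upon stimulation; values are rate constants scaled to DMSO control wells.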
The depositor's hits bear a star; [ ] = dose if it differs, or a comment. Compounds with a hit are over-represented: about 7.6% of the library has one in this group of screens. Unless noted, the call rests on the fitted dose curve; in most records, active means well fitted curve in the direction sought with a large enough effect; inconclusive means small, poorly fitted or top-dose-only effect, or another doubt; inactive means no such curve, though single readings can be large; an effect the other way counts as inactive or inconclusive.

Results for CCCC1S/C(=N/N=C/c2ccc(OC)cc2)N(Cc2ccc(OC)cc2)C1=O (configuration not stated) ?
KB-3-1 tox: inactive; SW480 rereplic: -1%; KB-V1 MDR tox: 16µM*; MCF10A rereplic: 11%; KCNH2 WT inh: -4; KCNH2 3.1 inh: -35

How did O=C(Nc1ccc(Cl)c(Cl)c1)Oc1ccc(NC(=O)c2ccco2)cc1 do in these assays?
KB-3-1 tox: inactive; SW480 rereplic: -5%; KB-V1 MDR tox: inactive; MCF10A rereplic: inconclusive; KCNH2 WT inh: -24; KCNH2 3.1 inh: 13

Results for O=C(Nc1ccccc1)c1cccc(S(=O)(=O)Nc2ccccn2)c1 ?
KB-3-1 tox: inactive; SW480 rereplic: 8%; KB-V1 MDR tox: inconclusive; MCF10A rereplic: 0%; KCNH2 WT inh: -4; KCNH2 3.1 inh: -3

How did Cc1cc(C(=O)CSc2nnnn2C)c(C)n1-c1ccc2c(c1)OCCO2 do in these assays?
KB-3-1 tox: inactive; SW480 rereplic: 4%; KB-V1 MDR tox: 21µM*; MCF10A rereplic: inconclusive; KCNH2 WT inh: 4; KCNH2 3.1 inh: 2

What do the screens show for `CCc1ccccc1NC(=O)CSc1ncccc1C(=O)O`?
KB-3-1 tox: inactive; KB-V1 MDR tox: inconclusive

How did Cc1ccc(S(=O)(=O)Cc2ccc(C(=O)NCc3ccc4c(c3)OCO4)o2)cc1 do in these assays?
KB-3-1 tox: inactive; SW480 rereplic: -6%; KB-V1 MDR tox: 9.2µM*; MCF10A rereplic: 13%; KCNH2 WT inh: 1; KCNH2 3.1 inh: 27

What do the screens show for `COc1ccc(OC)c(-c2csc(N(Cc3ccco3)C(=O)c3ccco3)n2)c1`?
KB-3-1 tox: inactive; SW480 rereplic: 1%; KB-V1 MDR tox: inactive; MCF10A rereplic: inconclusive; KCNH2 WT inh: -2; KCNH2 3.1 inh: 6

Results for COC(=O)c1cccc(C23CC4(C2)[C@H](CN(Cc2ccc(C(F)(F)F)cc2)[C@@H]4c2ccccc2)C3c2ccc(C(F)(F)F)cc2)c1 (some centres not stated) ?
KB-3-1 tox: 13µM*; SW480 rereplic: 0%[9.22 µM]; KB-V1 MDR tox: inactive; MCF10A rereplic: 0%; KCNH2 WT inh: -2; KCNH2 3.1 inh: inconclusive

Results for COc1ccccc1N1CCN(CCC(=O)Nc2ccc3c(c2)OCO3)CC1 ?
KB-3-1 tox: inactive; SW480 rereplic: -2%; KB-V1 MDR tox: 21µM*; MCF10A rereplic: -1%; KCNH2 WT inh: -8; KCNH2 3.1 inh: -7

Results for COCCNC(=O)c1ccc(-n2c(SCc3cc(F)ccc3F)nc3ccccc3c2=O)cc1 ?
KB-3-1 tox: inconclusive; SW480 rereplic: -3%; KB-V1 MDR tox: 5.8µM*; MCF10A rereplic: -1%; KCNH2 WT inh: 6; KCNH2 3.1 inh: 3

Results for CCCCn1c(O)c(/C=C/C=C/C=Nc2ccccc2)sc1=S ?
KB-3-1 tox: inactive; SW480 rereplic: 2%; KB-V1 MDR tox: inactive; MCF10A rereplic: 8%; KCNH2 WT inh: -3; KCNH2 3.1 inh: -40

Results for Cc1cc(NS(=O)(=O)c2ccc(NC(=O)CCSc3ccc(F)cc3)cc2)nc(C)n1 ?
KB-3-1 tox: inactive; SW480 rereplic: 3%; KB-V1 MDR tox: inactive; MCF10A rereplic: 1%; KCNH2 WT inh: -3; KCNH2 3.1 inh: -5

Results for CCCn1c(N)c(C(=O)CN(C)CC(=O)Nc2cccc(F)c2)c(=O)[nH]c1=O ?
KB-3-1 tox: inactive; SW480 rereplic: -2%; KB-V1 MDR tox: inactive; MCF10A rereplic: 1%; KCNH2 WT inh: -20; KCNH2 3.1 inh: -79*

What do the screens show for `Oc1cccc(C=Nc2cccc3ccccc23)c1O`?
KB-3-1 tox: inactive; SW480 rereplic: 18µM*; KB-V1 MDR tox: inactive; MCF10A rereplic: 18µM*; KCNH2 WT inh: -18; KCNH2 3.1 inh: 16

Results for COc1ccc(C2c3cccn3CCN2S(=O)(=O)c2ccc([N+](=O)[O-])cc2)cc1 (configuration not stated) ?
KB-3-1 tox: inactive; KB-V1 MDR tox: inactive

How did Cc1oc(-c2ccccc2)nc1CS(=O)CC(=O)NC1CCCCCC1 (configuration not stated) do in these assays?
KB-3-1 tox: inactive; SW480 rereplic: 10%; KB-V1 MDR tox: inconclusive; MCF10A rereplic: 4%; KCNH2 WT inh: -6; KCNH2 3.1 inh: 15

How did O=C(Cc1ccc(-c2ccccc2)cc1)NO do in these assays?
KB-3-1 tox: inconclusive; KB-V1 MDR tox: inactive

Results for CC(C)OC(=O)c1sc2nc(-c3ccccc3)ccc2c1N ?
KB-3-1 tox: inactive; SW480 rereplic: 5.8µM*; KB-V1 MDR tox: inactive; MCF10A rereplic: inconclusive; KCNH2 WT inh: -7; KCNH2 3.1 inh: 0

What do the screens show for `Cc1cc2nnc(SCC(=O)NCc3ccco3)n2c2ccccc12`?
KB-3-1 tox: 5.8µM*; SW480 rereplic: 18µM*; KB-V1 MDR tox: inactive; MCF10A rereplic: inconclusive; KCNH2 WT inh: 1; KCNH2 3.1 inh: 3

What do the screens show for `CCc1cc2c(NCc3ccco3)ncnc2s1`?
KB-3-1 tox: 12µM*; SW480 rereplic: 6%; KB-V1 MDR tox: 21µM*; MCF10A rereplic: 2%; KCNH2 WT inh: -5; KCNH2 3.1 inh: -1

What do the screens show for `COc1ccc(-c2csc(N(CCc3ccc(OC)c(OC)c3)C(=O)COc3ccccc3)n2)cc1`?
KB-3-1 tox: inactive; SW480 rereplic: -9%; KB-V1 MDR tox: 3.7µM*; MCF10A rereplic: 6%; KCNH2 WT inh: 26; KCNH2 3.1 inh: 9

What do the screens show for `Cc1cc(C(=O)C[N+]2(C)CCOCC2)c(C)n1-c1ccc(Br)cc1`?
KB-3-1 tox: inactive; SW480 rereplic: 7%; KB-V1 MDR tox: inactive; MCF10A rereplic: 4%; KCNH2 WT inh: -5; KCNH2 3.1 inh: 12

Results for O=C(NNC(=O)c1cc(Br)ccc1Cl)c1csc(N2CCOCC2)n1 ?
KB-3-1 tox: inactive; SW480 rereplic: -12%; KB-V1 MDR tox: inconclusive; MCF10A rereplic: -9%; KCNH2 WT inh: -7

What do the screens show for `CCc1nc2c(OCc3c(C)noc3C)cccn2c1N(C)C(=O)C(C)C`?
KB-3-1 tox: inactive; KB-V1 MDR tox: inactive

Source: PubChem BioAssay
